Experimental findings from the supplement of paper PMC6522484 are described below.

Molecules are shown by their SMILES. ± gives the standard deviation of the averaged measurements.

For assay [1], the system named is DLD1. Put plainly: cell viability (CellTiter-Glo) relative to plate median (fraction of plate median); higher = more viable cells. The conditions noted are these: 5 µM; treatment time 24 h; reporter: 7TFP. A digest of the protocol:
(§1)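 Library compounds were added at a final concentration of 5 µM for 24 h to colorectal cancer cells stably transduced with a lentiviral TCF/Wnt firefly luciferase reporter. Reported values are firefly luciferase or CellTiterGlo luminescence, normalised per well to the plate median. Each value averages two independent replicates.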
(Cellular ATP, detected with luciferase, serves as a proxy for viable cell number.)

The subject of another assay is HCT116. Described as above. Particulars: 5 µM; treatment time 24 h; reporter: TCF4/Wnt. A digest of the protocol:
as §1

For assay [2], the system named is SW480. The assay is described as above. Particulars: 5 µM; treatment time 24 h; reporter: 7TFP. In outline:
as §1

Assay [3] concerns DLD1. Put plainly: TCF/Wnt firefly luciferase reporter signal relative to plate median (fraction of plate median); higher = higher Wnt reporter signal. Particulars: 5 µM; treatment time 24 h; reporter: 7TFP. In outline: as §1
In general terms: Reporter assays use an easily measured gene product as a stand-in for the process of interest.

For assay [4], the system named is SW480. The assay is described as above. The conditions noted are these: 5 µM; treatment time 24 h; reporter: 7TFP. In outline:
as §1

On to `OCC(O)C(O)C(O)C(O)C(O)CO` (stereo not given), for which the cell viability was 1.05 ± 0.042 with DLD1 [1], 1.035 ± 0.0071 in the assay on HCT116 and 0.986 ± 0.049 in the assay on SW480 [2]. Further, the figures for the “TCF/Wnt firefly luciferase reporter signal” value with DLD1 [3] and in the assay with SW480 [4] were 0.9515 ± 0.005 and 1.02 ± 0.091, respectively.
On the same counts, the results for `CC(=O)Oc1cc(C)c2c(c1C=O)Oc1c(c(C)c(OC(C)=O)c3c1C(OC(C)=O)OC3=O)OC2=O` (stereo not given) are 1.025 ± 0.0071, 0.949 ± 0.039, 1.04 ± 0.063, 0.875 ± 0.084 and 1.01 ± 0.099.
On the same counts, the results for `COc1ccc2c(c1)OC[C@@H](Cc1ccc(OC)c(OC)c1)[C@@H]2O` are 1.03, 1.02 ± 0.12, 0.963 ± 0.034, 1 ± 0.015 and 0.973 ± 0.081.
On the same counts, the results for `CON` are 1.03 ± 0.093, 1.01 ± 0.046, 0.984 ± 0.018, 0.982 ± 0.04 and 0.981 ± 0.027.
In the case of `COc1ccc(/C=C/C(=O)c2ccc(O)cc2O)cc1`, the cell viability amounted to 0.938 ± 0.088 in the assay on DLD1 [1], 0.947 ± 0.065 in the assay on HCT116 and 1.035 ± 0.0071 in the assay on SW480 [2]. The “TCF/Wnt firefly luciferase reporter signal” value is 1.085 ± 0.0071 in the assay on DLD1 [3] and 0.794 ± 0.054 in the assay on SW480 [4].
As for `O=C1OC(c2ccc(O)cc2)(c2ccc(O)cc2)c2ccccc21`, the cell viability with DLD1 [1] was found to be 1.01 ± 0.12; in the assay with HCT116, 1.03 ± 0.12; in the assay on SW480 [2], 1.025 ± 0.0071. For the same molecule, the “TCF/Wnt firefly luciferase reporter signal” value was 0.981 ± 0.069 with DLD1 [3] and 1.04 ± 0.057 in the assay on SW480 [4].
On the same counts, the results for `COc1cc(OC)c2c(=O)c(-c3ccc4c(c3)OCO4)coc2c1` are 0.9395 ± 0.00071, 1 ± 0.16, 0.9755 ± 0.005, 1.02 ± 0.066 and 1.02 ± 0.028.
For `C#C[C@]1(O)CC[C@H]2[C@@H]3CCC4=CCCC[C@@H]4[C@H]3CC[C@@]21C` the same measures were 1 ± 0.094, 1.04 ± 0.021, 0.97 ± 0.0085, 1.02 ± 0.033 and 0.905 ± 0.042.
On the same counts, the results for `O=C(NCO)c1cccnc1` are 0.952 ± 0.027, 0.921 ± 0.022, 1.04 ± 0.028, 1.02 ± 0.13 and 0.959 ± 0.013.
Regarding `OCCN1CCN(CCCN2c3ccccc3Sc3ccc(Cl)cc32)CC1`, the results for the cell viability in the assay on DLD1 [1], with HCT116 and in the assay on SW480 [2] were 0.891 ± 0.027, 0.917 ± 0.08 and 0.983 ± 0.025, respectively. Also, the “TCF/Wnt firefly luciferase reporter signal” value is 1.03 in the assay with DLD1 [3] and 0.976 ± 0.13 with SW480 [4].
For `C=C1C[C@H]2[C@@H]3C=C(C)C4=CC(=O)CC[C@]4(C)[C@H]3CC[C@]2(C)[C@@]1(OC(C)=O)C(C)=O` the same measures were 0.99 ± 0.042, 1 ± 0.11, 1.01, 0.986 ± 0.076 and 0.902 ± 0.094.
On the same counts, the results for `O=C(O)C1=CCCNC1` are 1.01 ± 0.061, 1.01 ± 0.037, 1 ± 0.013, 1.13 ± 0.028 and 1.04 ± 0.16.
On the same counts, the results for `COc1cc2c(cc1OC)Cc1cc(OC)c(OC)cc1Cc1cc(OC)c(OC)cc1C2` are 1.02 ± 0.055, 0.97 ± 0.16, 1.02 ± 0.033, 1.1 ± 0.15 and 0.865 ± 0.045.
In the case of `CC(C)(C)NCC(O)c1ccc(O)c(CO)c1` (stereo not given), the cell viability with DLD1 [1] amounted to 0.952 ± 0.096; in the assay with HCT116, 1.07 ± 0.092; in the assay with SW480 [2], 0.922 ± 0.0057. Also, the “TCF/Wnt firefly luciferase reporter signal” value in the assay on DLD1 [3] is 1.06 ± 0.014; in the assay with SW480 [4], 0.995 ± 0.14.
On the same counts, the results for `CC(C(=O)O)c1ccc(-c2ccccc2)c(F)c1` (stereo not given) are 1.09 ± 0.11, 1.11 ± 0.078, 1.04, 1.07 ± 0.014 and 1.02 ± 0.035.
